# U2OS ROS induce: ROS inducers in U2OS cancer cells, primary screen, cell-based, H2DCF-DA fluorescence; U2OS ROS induction; ROS induction (% of piperlongumine), % at 10 µM; 46,000 tested, 2% active; in the data active means ROS induction above about 79%, passing the limit was not always enough; inconclusive means no clear call, values can overlap the other calls;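 further: 0% = DMSO vehicle median and 100% = reference compound median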
# YB-1 expression: inhibitors of YB-1 gene expression, primary screen, cell-based, fluorescence | U2OS, qRT-PCR YB-1 vs CDIP delta delta Cp, 16 h; hits give high values; zero = DMSO, each unit about twofold | delta delta Cp (YB-1 minus CDIP) (test concentration not listed) | 30,000 tested, 0.37% active | AID 434959, 2010;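 active means delta delta Cp rounded down to an integer at or above 3, about 3 SD of DMSO wells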;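 further: higher means less YB-1 transcript or more CDIP transcript relative to DMSO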
# The depositor's hits bear a star; ? = inconclusive; . = not tested or not shown. Hits are enriched below; roughly 2.1% of the tested compounds scored in any of these assays.
SMILES,U2OS ROS induce,YB-1 expression
COc1ccc(NC2=Nc3ccccc3CCC2)cc1,-1,.
C[C@H]1CN([C@@H](C)CO)C(=O)c2cccc(NC(=O)C3CC3)c2O[C@@H]1CN(C)Cc1ccc(Oc2ccccc2)cc1,94*,0.0039
COc1ccc(S(=O)(=O)N(C)C[C@H]2Oc3ccc(NC(=O)Nc4ccc(F)cc4)cc3C(=O)N([C@H](C)CO)C[C@@H]2C)cc1,38,-0.33
CCOC(=O)c1cnc2c(ccc3ccccc32)c1NCCOC(=O)c1cccnc1,248*,.
C[C@@H]1CN([C@H](C)CO)C(=O)c2cccc(NC(=O)CCCCCC(=O)Nc3ccccc3N)c2O[C@@H]1CN(C)Cc1ccccc1,2,-0.7
C[C@@H]1CN([C@@H](C)CO)C(=O)Cc2cc(NS(=O)(=O)c3cn(C)cn3)ccc2O[C@@H]1CN(C)Cc1ccncc1,0,0.021
COc1ccccc1NC(=O)C(NC(=O)c1ccccc1NC(=O)c1ccccc1)C(C)C (stereo unspecified),97*,.
C[C@H]1CN([C@@H](C)CO)C(=O)c2cc(NC(=O)Cc3cn(C)c4ccccc34)ccc2O[C@@H]1CN(C)Cc1ccc(-c2ccccc2)cc1,153*,0.27
C[C@@H]1CCCCO[C@@H](CN(C)Cc2ccncc2)[C@@H](C)CN([C@H](C)CO)C(=O)c2cc(NC(=O)C3CCCCC3)ccc2O1,16,0.16
COc1ccc(/C=C/C(=O)CC(=O)/C=C/c2cccc(O)c2OC)cc1O,98*,-0.52
O=S(=O)(c1ccc(-c2csc(Nc3ccc(Br)cc3)n2)cc1)N1CCCCC1,-2,.
O=C(CSc1nc2ccccc2c(=O)[nH]1)Nc1ccc2c(c1)OCCO2,7,.
C[C@@H]1CN([C@H](C)CO)C(=O)Cc2cc(NC(=O)Cc3ccccc3)ccc2O[C@@H]1CN(C)Cc1ccc(Oc2ccccc2)cc1,95*,0.012
COc1cccc(C(=O)/C=c2\[nH]c(=O)/c(=C\c3cccs3)s2)c1,1,-0.52
COc1cccc(NC(=O)N(C)C[C@H]2OCc3cn(nn3)CCCC(=O)N([C@H](C)CO)C[C@H]2C)c1,-4,-0.24
C[C@H](CO)N1C[C@H](C)[C@H](CN(C)Cc2ccc(Oc3ccccc3)cc2)Oc2ccc(NS(=O)(=O)c3cn(C)cn3)cc2CC1=O,29,0.44
COCCOC(=O)N1C(=O)[C@@]2(c3cc(C#CCNC(N)=O)ccc31)[C@H](c1ccccc1OCCO)N1[C@H](c3ccccc3)[C@H](c3ccccc3)OC(=O)[C@H]1[C@@H]2C(N)=O,-4,-0.13
CCn1c(C(=O)NCc2ccccc2)cc2oc3ccccc3c21,-11,.
COc1ccc([Si](C)(C)[C@H]2[C@H](CCn3cc(CCO)nn3)O[C@@]3(C(=O)N(Cc4cccc(N5CCC5=O)c4)c4ccccc43)[C@@H]2C)cc1,109*,0.11
O=C(Oc1ccc(N(Cc2cccs2)C2=NS(=O)(=O)c3ccccc32)cc1)c1ccccc1,57,-0.18
C[C@H](CO)N1C[C@H](C)[C@H](CN(C)Cc2ccc(Oc3ccccc3)cc2)Oc2ccc(NS(=O)(=O)c3ccc(F)cc3)cc2CC1=O,114*,-0.092
CCN(CC)C(=O)CSc1nc2c(c(=O)n(C)c(=O)n2C)n1CC,-4,.
C[C@H](CO)N1C[C@H](C)[C@@H](CN(C)Cc2ccc(Oc3ccccc3)cc2)Oc2c(NC(=O)c3ccc(-c4nccs4)cc3)cccc2C1=O,120*,-0.67
COc1ccc(-n2cc(C(=O)N3CCCN(Cc4ccccc4F)C3)c3ccccc3c2=O)cc1,-7,.
C[C@H]1CN([C@@H](C)CO)C(=O)Cc2cc(N(C)C)ccc2O[C@@H]1CN(C)Cc1ccc(Oc2ccccc2)cc1,135*,-0.47
SMILES,U2OS ROS induce,YB-1 expression
C[C@@H]1CN([C@@H](C)CO)C(=O)CCCn2nncc2CO[C@H]1CN(C)S(=O)(=O)c1ccc(Oc2ccccc2)nc1,138*,-0.33
CCCn1c2ccccc2c2nnc(SCC(=O)N3c4ccccc4Sc4ccccc43)nc21,0,.
NC(=O)c1cc2ccccc2oc1=O,-7,.
C[C@@H]1CN([C@@H](C)CO)C(=O)c2cc(NC(=O)Cc3cn(C)c4ccccc34)ccc2O[C@H]1CN(C)Cc1ccc(Cl)c(Cl)c1,35,0.087
COc1ccc(NC(=O)CSc2nc3scc(C)c3c(=O)[nH]2)cc1,91*,.
O=C(NC(Nc1cccc(C(F)(F)F)c1)C(=O)c1ccccc1)c1cccs1 (stereo unspecified),26,.
N#Cc1cn(C2CC2)c(=O)n(Cc2ccccc2)c1=O,-11,.
O=C(O)CC1CCC(CC(O)/C=C\C/C=C\CCCCCO)O1 (stereo unspecified),5,1.6
C=C1C(=O)O[C@@H]2[C@H]1[C@H](O)C[C@]1(C)[C@@H](O)CC=C(C)[C@@H]21,34,-0.00055
CC(=O)OC/C(=C\COc1cc(=O)oc2cccc(C)c12)CCC=C(C)C,110*,-0.56
O=C(CCCCCCC(=O)N/N=C\c1ccc(O)c2ccccc12)NO,-17,-0.58
CN(Cc1ccccc1)C(=O)c1noc2c1COc1ccccc1-2,-7,.
COc1ccc(NC(=O)C(C)NS(=O)(=O)c2ccc(F)cc2)cc1Cl (stereo unspecified),-8,.
CC1(C)CC(=O)C2=C(C1)N(Cc1ccco1)C(=O)NC2(C(F)(F)F)C(F)(F)F,3,-0.25
CC1(C)OC2C(CO)OC(n3cnc4c(=O)[nH]cnc43)C2O1 (stereo unspecified),33,-0.11
CCN1CCN(c2ncnc3c2c(-c2ccccc2)cn3-c2ccc(Cl)cc2)CC1,21,.
Clc1ccc(-c2csc3ncnc(NCCN4CCOCC4)c23)cc1,139*,.
Cc1ccc(S(=O)(=O)N(C)C[C@H]2OCCCC[C@@H](C)Oc3ccc(NS(=O)(=O)c4c(C)noc4C)cc3C(=O)N([C@H](C)CO)C[C@@H]2C)cc1,4,-0.33
O=C(OC[C@H]1O[C@@H](Oc2ccc(O)cc2)[C@H](O)[C@@H](O)[C@@H]1O)c1ccc(O)cc1,-3,0.42
COc1ccc([Si](C)(C)[C@@H]2[C@@H](CCn3cc(CCO)nn3)O[C@]3(C(=O)N(Cc4ccc(N5CCC5=O)cc4)c4ccccc43)[C@H]2C)cc1,35,0.24
CCCn1c2ccccc2c2nnc(SCCCC(=O)c3ccc4c(c3)OCCO4)nc21,142*,.
C[C@H]1CN([C@@H](C)CO)C(=O)c2cccc(NC(=O)C3CCCCC3)c2O[C@H]1CN(C)Cc1ccc(Oc2ccccc2)cc1,34,0.3
COC(=O)c1ccccc1NC(=O)Cc1ccc(Cl)cc1,-6,.
COC(=O)c1ccc2c(c1)C1C3CCC(C3)C1C(c1ccccc1)N2 (stereo unspecified),30,.
CC1CN(C(=O)CCC(=O)N2CCC(C(N)=O)CC2)c2ccccc2O1 (stereo unspecified),-8,.
SMILES,U2OS ROS induce,YB-1 expression
O=C1/C(=C/c2ccc(O)cc2)SC(=S)N1CCc1ccccc1,127*,-1.1
Cc1nc2c(C(=O)NCc3ccc4c(c3)OCO4)cnn2c(C)c1Cc1c(F)cccc1Cl,12,.
CCc1cc(=O)oc2cc(C)cc(OCC(=O)C(C)(C)C)c12,73,.
CCCCN(C)C(=O)c1noc2c1COc1ccccc1-2,-11,.
COCCOC(=O)N1C(=O)[C@@]2(c3ccccc31)[C@H](C(=O)N1CCc3cc(OC)c(OC)cc3C1)[C@H]1C(=O)O[C@H](c3ccccc3)[C@H](c3ccccc3)N1[C@@H]2c1ccc(O)cc1,185*,-0.089
O=c1c(-c2ccc(O)cc2)coc2cc(OC3OC(CO)C(O)C(O)C3O)cc(O)c12 (stereo unspecified),-12,-0.35
C=C(C)C(=O)O[C@H]1[C@H]2C(=C)C(=O)O[C@@H]2C[C@@H](C)[C@@H]2O[C@@H]2C(=O)[C@](C)(O)[C@@H]1OC(=O)C(=C)C,29,-0.54
COc1ccc([Si](C)(C)[C@@H]2[C@@H](CCn3cc([C@H](O)c4ccccc4)nn3)O[C@]3(C(=O)N(Cc4cccc(N5CCOC5=O)c4)c4ccccc43)[C@H]2C)cc1,116*,-0.068
